# Results reported in ChEMBL document CHEMBL4513216, “Probing the Open Global Health Chemical Diversity Library for Multistage-Active Starting Points for Next-Generation Antimalarials” (ACS Infect Dis, 2020).
# Out of some 69,000 compounds screened, about 8,600 (12%) showed an effect of 50% or more. What follows is part of a selection rich in strong results, with near analogues and random picks from the rest.
# System: Plasmodium berghei
# Assay: Screen against P. berghei liver stage (PbLuc), transformed with Luciferase, at 10uM
# Type: functional, HepG2
# Conditions: tested at 10 uM
row,SMILES,INHIBITION [%]
1,Cc1ccc(Oc2ncccc2CNC(=O)C2COC(=O)N2)c(F)c1F (stereo not given),12.9
2,CCOC(=O)[C@]12CCCN(Cc3nccs3)C[C@H]1CN(CCN(C)C)C2,15.1
3,O=C(c1ccccc1)N1CCOC2(CCN(Cc3cccs3)CC2)C1,-11
4,Cc1nccn1CCC1CCN(C(=O)C2CC3(CCNCC3)CN2)CC1 (stereo not given),33.9
5,Cc1cnc(N2CCC3(CC2)CN(Cc2cccs2)CCO3)nc1,58.3
6,Cn1cnc(C(=O)N2CC3(CCN(S(=O)(=O)c4ccccc4)C3)C2)c1,-4.02
7,CC(C)(C)c1nc(CC(=O)NCCC(=O)Nc2ccncc2)cs1,45.4
8,CN(Cc1cnn(C)c1)C(=O)NC1CCC(O)CC1 (stereo not given),1.81
9,Fc1ccccc1Cc1noc(CN2CC[C@@H]3CCCC[C@H]3C2)n1,38.4
10,Cc1cccc(N2CCN(C(=O)CC3(O)CCCC3)C(C)C2)n1 (stereo not given),-24.2
11,CCOC(=O)[C@]12CCCN(Cc3cccs3)C[C@H]1CN(CCOC)C2,33.5
12,COc1ccc(CNc2nncs2)cc1F,8.05
13,O=C(CSc1nnc(N2CCNCC2)s1)Nc1ccccc1,59.2
14,CCN(Cc1ccc(F)c(F)c1)Cc1nc2c(cnn2C)c(=O)[nH]1,-57.4
15,CC(C)c1noc(C[S+]([O-])CC(=O)Nc2cc(F)ccc2F)n1 (stereo not given),56.3
16,O=C(NCc1ccco1)N1CCC(n2cc(-c3ccccn3)nn2)CC1,65.6
17,CCC(O)CN1CCN(C(=O)CN(C)c2ccc(Cl)cn2)CC1 (stereo not given),3.03
18,N#Cc1cccc(N2CCCC(CO)(Cc3ccccc3F)C2)n1 (stereo not given),23.5
19,CC(=O)N1CCC(NC(=O)Cc2csc(C(C)(C)C)n2)CC1,5.91
20,CCc1nnc2n1CCN(C(C(N)=O)c1ccc(F)cc1)C2 (stereo not given),1.45
21,Cc1nnc2n1CCN(C(C(N)=O)c1ccc(F)cc1)C2 (stereo not given),25.8
22,Cn1cnc(S(=O)(=O)N2CC3(CCN(Cc4ccncc4)C3)C2)c1,21.3
23,CCCS(=O)(=O)NCc1cccnc1OCC,-1.53
24,Cc1ccc(C(CNCc2ccc(C#N)cc2)N2CCOCC2)s1 (stereo not given),69.7

row,SMILES,INHIBITION [%]
1,CC(C)(O)CCc1ccc(C(=O)N2CCN(CC3CCCC3)CC2)cc1,26.6
2,O=C1Nc2ccccc2CNC12CCN(CC1CCCC1)CC2,30
3,CCN(C)c1ncnc2c1CCN(Cc1ccncc1)CC2,38.3
4,CCN(CC)CC1CN(Cc2cccc(C#N)c2)Cc2nccn2C1 (stereo not given),-16.9
5,CCO[C@H]1CC[C@H]2[C@H]1OCCN2CCOCc1ccccc1,4.98
6,CC(C)c1noc(CCCC(=O)Nc2cccc(F)c2)n1,27
7,N#CC1(c2ccccc2)CCN(C(=O)C2CCCN(CC(N)=O)C2)CC1 (stereo not given),61
8,CN(C)c1ncnc2c1CCN(C(=O)c1sccc1S(N)(=O)=O)C2,-9.18
9,COC(C)(C)CNC(=O)c1cn(-c2cccc(Cl)c2F)nn1,18.7
10,CCc1nc(CCNC(=O)C2CC2)sc1C,2.69
11,CCNC(=O)NC(=O)CNC(C)(C)c1ccc2c(c1)OCO2,-12.2
12,COCC1CN(C(=O)Nc2cc(Cl)ccc2F)CCO1 (stereo not given),8.13
13,CC(C)N1CCC(c2cnc(-c3cn[nH]c3)cn2)CC1,20.5535
14,CNC(=O)c1sc2ccccc2c1CC1CCCN1Cc1cnc(C)s1 (stereo not given),24.69
15,CN(C)C(=O)CN1CCC2(CCN(S(=O)(=O)C3CC3)CC2)C1=O,32.1
16,COCC(=O)N1CCC2(CCC2N(C)Cc2ccco2)CC1 (stereo not given),-28.2
17,CNC(=O)c1[nH]nc2c1CN(c1cc(C3CCCNC3)nc(C)n1)CC2 (stereo not given),55.4
18,O=C(NC1CCCCC1)N1CCC(n2cc(-c3ccccn3)nn2)CC1,83.5
19,CC[C@H](C)[C@@H](CO)NC(C)Cc1ccc(F)cc1 (stereo not given in full),8.24
20,CN(Cc1ccoc1)c1ccc(-c2nccn2C)nn1,-120
21,COCC(NC(=O)c1cn(-c2cccc(Cl)c2F)nn1)C1CC1 (stereo not given),51.2
22,CCN(C)S(=O)(=O)NCC1(c2ccccc2Br)CC1,51
23,O=C(CN1CCCC1=O)N1CCC(O)(Cn2ccc3ccncc32)CC1,7.52
24,CCOC(=O)[C@]12CCCN(Cc3nccs3)C[C@H]1CN(CCOC)C2,-14.4

row,SMILES,INHIBITION [%]
1,Cc1c(I)cccc1C(=O)NCc1nnc[nH]1,51.5
2,CC(NC(=O)c1ccc(Cl)cc1)c1nnc(SCC(N)=O)n1C (stereo not given),12.315
3,CNc1nc(C(=O)N2C[C@@H]3CC[C@H]2CN(S(C)(=O)=O)C3)cs1,7.1
4,CC(NC(=O)NCc1ccoc1)c1ccc2c(c1)CC(=O)N2 (stereo not given),-55.4
5,CCC(NC(=O)c1c(C(=O)O)cnn1C)c1ccc(C)cc1C (stereo not given),15.9
6,COC1CCCOC12CCN(C(=O)NCc1ccco1)CC2 (stereo not given),4.52
7,Cc1ccc(-c2ccccc2CC2CNCCNC2=O)c(C)c1 (stereo not given),33
8,COC(=O)c1sccc1S(=O)(=O)N1CCC(Oc2cnccn2)CC1,53.7
9,COc1ccc(Cl)cc1-n1c(COC(C)C)n[nH]c1=O,26.4
10,O=C(NCc1ccco1)N1CCOC(c2ccccc2Cl)C1 (stereo not given),8.12
11,CCNc1nc2cn(-c3ccc(OC(F)(F)F)cc3)c(=O)c-2c[nH]1,45.6
12,CC(O)CN1CCN(C(=O)c2cn(-c3ccccc3Cl)nn2)CC1 (stereo not given),-9.67
13,O=C(CC1CCCO1)NS(=O)(=O)Cc1cc(-c2ccccc2)no1 (stereo not given),25
14,COC(=O)c1ccc(CNCc2ccn(C)n2)cc1,56
15,CC[C@H](C)[C@H](NC(=O)c1cccc(-n2cnnn2)c1)C(=O)OC,30.5
16,NC(=O)c1ccccc1Oc1cnc(C2CCCN2)cn1 (stereo not given),-38.3
17,CC(C)c1noc(C[S+]([O-])CC(=O)Nc2ccc(F)c(F)c2)n1 (stereo not given),51.3
18,COCC1CN(c2ccc(C#N)c(Cl)c2)CCO1 (stereo not given),96.1
19,COC(=O)c1sccc1S(=O)(=O)N1CCC(Oc2cccnn2)CC1,21.6
20,CCn1cnnc1CNC(=O)Cc1ccc2c(c1)OCCO2,1.78
21,CCCC(=O)N1CCc2c(CNS(C)(=O)=O)cncc2C1,13.5
22,CC(C)CS(=O)(=O)CC(=O)N1CCCC1c1noc(C2CC2)n1 (stereo not given),29
